Hit rate of the full screen: of about 290,000 compounds, about 3,000 (1%) were called active. No stated cut-off is given here; in the data, active means inhibition mostly above about 36% (no sharp cut-off); inactive means mostly below about 34%. Shown is part of a subset that was picked to be rich in actives.
Experiment: NOD1 signaling inhibitors, primary screen, cell-based, luminescence, uHTS (AID 1578);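 further: HEK-293T reporter cells stimulated with the NOD1 agonist gamma-tri-DAP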
Details: NOD1-driven NF-kB luciferase reporter cells, at 4 µM, stronger effect = higher value

inhibition, active:
O=CNCc1nc2ccccc2n1CCc1ccccc1 66%, Cc1cc(=O)oc(C)c1C(=O)OCC(=O)c1ccc(Cl)cc1 79.2%, Cc1ccc(C2C(/C=C3/SC(=S)NC3=O)=C(c3cccs3)Oc3ccccc32)cc1 (centres undefined) 88%, COCCNC(=O)CCCCCN1C(=O)CCC1=O 48.6%, Cc1cc(C)c2c(N)c(C(=O)c3ccc(Cl)cc3Cl)sc2n1 81.7%, Cc1cc(C(=O)CCl)c(C)n1-c1c(C)n(C)n(-c2ccccc2)c1=O 42.5%, O=C1CCCCC1Sc1nnc(-c2ccc3c(c2)OCO3)o1 (centres undefined) 87.4%, COc1ccc2sc3ccccc3c(=O)c2c1OC 97.4%, COc1ccc(Cl)cc1NC(=O)CCc1nnc2ccc(N3CCN(C)CC3)nn12 58%, CCOc1c(Br)ccc2c1sc1nc[nH]c(=O)c12 66.7%

inhibition, inactive:
COc1ccc(NC(=S)N2CCC(NC(=O)c3ccc(F)cc3)CC2)cc1 -29%, Cc1ccccc1-c1nc(-c2ccccn2)no1 11.7%, N#CCc1c(C#N)c(N)nc(N2CCCC(O)C2)c1C#N (centres undefined) -18.2%, Cc1ccc(S(=O)(=O)/N=C(\CN2CCOCC2)N2CCOCC2)cc1 0.6%, COc1ccccc1CNC(=O)CSc1n[nH]c(N)n1 -8.6%, Cc1cc(Nc2ccccc2)nc(NCc2ccccc2)n1 52.7%, O=C(COc1ccc(Cl)cc1)N1CCN(C(=O)c2ccccc2F)CC1 27.3%, C=CCCC(=O)NC1CC(C)(C)Cc2c1cnn2-c1ccc(OC)cc1 (centres undefined) -7%, N#CC1=C(N)Oc2ccc3ccc(O)cc3c2C1c1cccnc1 (centres undefined) -18.7%, CN1CCN(C(=O)N2CCNC2=O)CC1 -22%, CC(=O)c1cccc(NC(=O)c2cnn3ccccc23)c1 -1%, CC(C)(C)c1cc(CCC(=O)NCCc2ccccn2)cc(C(C)(C)C)c1O -9.5%, COc1ccc(CNS(=O)(=O)c2ccccc2Br)cc1 3.1%, O=Cc1c(NCCN2CCCC2)c2ccccc2[nH]c1=O 0.2%, O=C(N/N=C/c1ccc([N+](=O)[O-])o1)c1ccc(O)cc1 6.8%, COc1ccc(S(=O)(=O)N2CCCOC2CNC(=O)C(=O)NCCc2ccco2)cc1OC (centres undefined) -2.3%, O=C1c2ccccc2C(=O)C12OC2c1ccc(Cl)cc1Cl (centres undefined) 36.6%, CCNCc1cc(Cl)cc(OC)c1OC(C)C 17.6%, CC(C)N1CCN(Cc2nc(-c3ccccc3)cs2)CC1CCO (centres undefined) -44.6%, CN(C)C(=O)Nc1ccccc1CC[N+](=O)[O-] -28.5%, CCOc1ccc(C(=O)O/N=C(\N)c2ccccn2)cc1 20.4%, CCN1CCN(C(=O)c2ccc(-c3nc4ccccc4s3)s2)CC1 -43.4%, O=C(CN1C(=O)/C(=C/c2ccccc2F)Sc2ccccc21)NCCCN1CCOCC1 -19.9%, COc1cccc(OCc2cc(C(=O)NCc3ccc4c(c3)OCO4)no2)c1 -60.1%, Cc1ccc(C2C(=O)c3ccccc3C2=O)cc1 -11%, O=c1oc2ccccc2cc1-c1ccc(O)cc1 54.1%, Cc1cccc(Nc2n[nH]c(C)c2[N+](=O)[O-])c1 -36.2%, c1ccc(Nc2nc(-c3cccs3)cs2)nc1 -50.9%, COc1cc(C=O)ccc1OC(=O)c1ccc(C(C)C)cc1 -9.5%, COc1cccc(CNC(=O)CCC2CCCN(C(=O)Cc3ccccc3F)C2)c1 (centres undefined) -26.2%, CCc1ccc(C2CC(=O)Nc3c2c(=O)nc2c(C)cccn32)cc1 (centres undefined) -32.6%, Cc1cc(O)c(C(=O)/C=C/c2ccc(C(C)C)cc2)c(=O)o1 5.9%, C=CCNC(=O)C1CCN(c2c([N+](=O)[O-])cc(C(F)(F)F)cc2[N+](=O)[O-])CC1 2.2%, COc1ccc(-c2csc3nc(-c4cccnc4)nc(N4CCC(C(N)=O)CC4)c23)cc1OC 23.4%, Nc1nccnc1C(=O)OCC(=O)NNC(=O)c1ccccc1 -27.6%, O=C(O)c1ccc(/C=C2\CCCc3c2nc2ccccc2c3C(=O)O)cc1 -24%, COc1ccc(CCC(=O)N(c2nnc(-c3cccnc3)s2)C(C)C)cc1 -14.2%, O=C(c1cc(-c2ccccc2)n[nH]1)N1CCc2c([nH]c3ccccc23)C1c1ccccn1 (centres undefined) -14.3%, Cc1cc(-n2cnc(-c3cn[nH]c3C)n2)no1 -8.9%

Source: PubChem BioAssay AID1578 (Sanford-Burnham Center for Chemical Genomics, 2009)
